The values below come from article PMC12136788.

Where a chain is given by its changes, count along the chain named. Whole data set: some 5,800 sequences, median “enrichment r” near 0.54, cut for the highest 2% near 16. The entries come from a sample that favours the highest values as a whole.

To fix the notation:
B1: chr12:2800410:2800520:+|CDS|ENSG00000004478|unk|total|mutant (ssRNA)
RNA: GGGAGUUCUACAGUCCGACGAUCAAAUACAAGCAAGCUUUACUACAGUAUAAGAAGAUCGUGUCUUGGCUGGAAUAUGAGUCCCGUUUUUCCAAUGAGGAAGCACAGAAAGCACAGGCCCUUCGACUGGCCUCUCACCUCAACCAACAGAGGAUUGAGCAUCA
B2: chr11:46743636:46743700:-|3pUTR|ENSG00000175216|msi1_unk|total|mutant (ssRNA)
RNA: GGGAGUUCUACAGUCCGACGAUCUUGUAAAAUUGUCCUAAUCUUUCCCCGCUUUUUAACCGUUAAUAUCCGAAACUCUUUAACCGUUUUCCUUUCAGUUUGUGAGCUCUUCUCUGUCGCCCUGAAGGGUCACUGUAUUCUGUACAACAGAGGAUUGAGCAUCA
B3: chr2:166409664:166409935:-|three_prime_utr|ENSG00000136546|control|control|control (ssRNA)
RNA: GGGAGUUCUACAGUCCGACGAUCUGUGGUAACAAGCCAAGCUUUUAAUGUCAUUGUUAUGGUUCUUAUAUGUUUCCAAGCAAUAGCCAUGAUGAUAGACACUGAUGUUCAGAGUCUACAAAUGUCCAUUGCUCUCUACUGGAUCAACAGAGGAUUGAGCAUCA
B4: ENSG00000070961:be:win_5601|3pUTR|ENSG00000070961|bound_else_gene|NA|bound_elsewhere_windowed (ssRNA)
RNA: GGGAGUUCUACAGUCCGACGAUCGAGGUAGCAUGAUAUGCUGGAAAGCAUAUUAGACUAGGAGUCAAGACCUGGUUUCUAGUCUUGGUUUUGCCAUUAAUGUGCUGCAUGAUCUUGGGAAAAUCAUUUACCCUAAAUAAGGGUCAACAGAGGAUUGAGCAUCA
B5: chr19:7961171:7961272:-|3pUTR|ENSG00000066044|msi1|FALSE|unique (ssRNA)
RNA: GGGAGUUCUACAGUCCGACGAUCGGCGGGAUUCCCGCUUCUGAAACUCCCCCUGGAGUCUCACUCCCACACAUGCCCAUAGCUAGCAUUCAACAGAGAACUCUGUCUUAAGCUUCAACUGUGAAAAUGAUGACGGGCUUGUAGCAACAGAGGAUUGAGCAUCA
B6: chr8:52110837:52113338:-|three_prime_utr|ENSG00000147488|control|control|control (ssRNA)
RNA: GGGAGUUCUACAGUCCGACGAUCCCCCGGAAUGCAAAGCUCUACUGGAAAGUAUCAAACAGGCAGUGAAGGGUAUCCAUGUGUAGGAUCACAGCGCUGCCGGGCAACAGAAGUUACCAACAGCAGUAAACUCCAGAUGGAUCUCAACAGAGGAUUGAGCAUCA
B7: ENSG00000107863:be:win_4051|CDS|ENSG00000107863|bound_else_gene|NA|bound_elsewhere_windowed (ssRNA)
RNA: GGGAGUUCUACAGUCCGACGAUCGUGCAGGAGGAAAGCACAGUAGACUCCCAGCCAGUGCCAAACAUAGAUCAUUUACUCACCAACAUUGGAAGGACAGGAGUCUCCCCAGGAGAUGUAUCAGAUUCAGCUACUAGUGACUCACAACAGAGGAUUGAGCAUCA
B8: ENSG00000107863:be:win_5501|CDS|ENSG00000107863|bound_else_gene|NA|bound_elsewhere_windowed (ssRNA)
RNA: GGGAGUUCUACAGUCCGACGAUCCUGUAAACCGGUUAAAACCAAAAUGCUCAGCCCAGGACCUUUCCAUCUCAGACUGGCUGGCCAGGGAACGCCUACGCACCAGUACCUCUGACCUUAGCAGAGGAGAAAUCGGAGAUCCCCCAACAGAGGAUUGAGCAUCA
B9: chr10:30313878:30313980:-|CDS|ENSG00000107951|unk|FALSE|unique (ssRNA)
RNA: GGGAGUUCUACAGUCCGACGAUCUGUUUUUAUAUUUAAGCCCUUCAUGUACUUACUCAUUUUUUCUUCUGUGUAAUAAUCUAUAGGGAAGGGAGCAAAACAAACCUGAUUCUUCUCCUCUGUACAUUCAGAAUCCAUUUGAAACAACAGAGGAUUGAGCAUCA
B10: chr2:216672374:216672548:-|3pUTR|ENSG00000115461|msi1|FALSE|unique (ssRNA)
RNA: GGGAGUUCUACAGUCCGACGAUCUUUUUCUUUUUUUUUUUGAAGACAGCAAUAACCACAGUACAUAUUACUGUAGUUCUCUAUAGUUUUACAUACAUUCAUACCAUAACUCUGUUCUCUCCUCUUUUUUGUUUUCAACUUUAACAACAGAGGAUUGAGCAUCA
B11: chr3:15254852:15254953:-|3pUTR|ENSG00000131370|msi1|FALSE|unique (ssRNA)
RNA: GGGAGUUCUACAGUCCGACGAUCAAACUGUUAAUUCUGUCACAGCCUGUAUAUUUUAGUCAUUUGUAAAUCUCUUCAUACAAUAGUGACUUCUUUUUUGACUGAUACAGUAUCUUAAUUACAAGGUUAUUUUGUACUUGUCUUCAACAGAGGAUUGAGCAUCA
B12: ENSG00000165219:stop:overlap|stop_codon|ENSG00000165219|stop_codon|NA|stop_codon (ssRNA)
RNA: GGGAGUUCUACAGUCCGACGAUCUACCUAUAGGUAAAGAGAAUUUCUCGUAUUGGAGCUUUCUCUUAAAUCUAAUAUUUCAUUAGCCUUUGUUAUUGCUGAGUGUUUUGGAACAUAUGUUUAAGUACUUGGGAAAGUCUUUCUCAACAGAGGAUUGAGCAUCA
B13: chr10:16593140:16593241:-|3pUTR|ENSG00000148484|unk|FALSE|unique (ssRNA)
RNA: GGGAGUUCUACAGUCCGACGAUCUUAUUUUUCUUUUCACUCUCUUUCUAAUGCUUCCCACCUUACCUUUUAGAUUCUUUUGCUAGGUGGGAGAUUGUUAUAAGGUCUUUAAACCAUUUCCAUUUGUUUCUUUAACAUUACCAACAACAGAGGAUUGAGCAUCA
B14: chr2:216672374:216672548:-|3pUTR|ENSG00000115461|msi1|total|mutant (ssRNA)
RNA: B10 RNA with U73C, A74C, U83C, A84C
B15: chr5:113594843:113594944:+|3pUTR|ENSG00000047188|msi1|FALSE|bound_elsewhere (ssRNA)
RNA: GGGAGUUCUACAGUCCGACGAUCCAACAUAAAAUCUUGAGAACCUUCUACUUUCUCUGGGAAAGCAUUAUAUAGUGGUGCAUUAGUUUAGAAAGUCAGCUAUGAUUUUGCCUAUAGUUCUAGUUAUUAGCUUUGGGGUUUUCUCAACAGAGGAUUGAGCAUCA
B16: chr1:93361585:93361687:+|3pUTR|ENSG00000117505|unk|FALSE|unique (ssRNA)
RNA: GGGAGUUCUACAGUCCGACGAUCUUUAACUUGUAGUUAUAGUUUACUUAUUGUUUUUAGAAUUACUUUUACAUUUUCCCAACUAGAUGGCCUAGAGUCCAACAUUACCUUUUGAGAUGACAUUAUUGUCUCCAUAAUUGAGUGCAACAGAGGAUUGAGCAUCA
B17: chr1:93361585:93361687:+|3pUTR|ENSG00000117505|unk|total|mutant (ssRNA)
RNA: B16 RNA with U33C, A34C, U39C, A40C, U57C, A58C, U83C, A84C, U92C, A93C
B18: chr7:123541454:123541562:-|3pUTR|ENSG00000128609|unk|FALSE|unique (ssRNA)
RNA: GGGAGUUCUACAGUCCGACGAUCUCCAUAGUGUCAUUUUAUUUUAGUCAUUAUUGAAUUAUACCAUUUACUCUGUUUUCUUAUAGUCUUAAUUUUAUUAUAUUUUGUUGUUACUGUAUUAUAUUUGAAAACCUUCAAAUUAGACAACAGAGGAUUGAGCAUCA
B19: chr5:113594843:113594944:+|3pUTR|ENSG00000047188|msi1|total|mutant (ssRNA)
RNA: GGGAGUUCUACAGUCCGACGAUCCAACAUAAAAUCUUGAGAACCUUCUACUUUCUCUGGGAAAGCAUUAUACCGUGGUGCAUCCGUUCCGAAAGUCAGCUAUGAUUUUGCCUACCGUUCCCGUUAUCCGCUUUGGGGUUUUCUCAACAGAGGAUUGAGCAUCA
B20: chr10:117282838:117282939:-|3pUTR|ENSG00000165650|unk|FALSE|bound_elsewhere (ssRNA)
RNA: GGGAGUUCUACAGUCCGACGAUCCCCCUUGUGUUAUUUUUCUUCCUCUUGGUUUUUGAAUUAGUGUUAAAUAGAAUACUGUCUAGAUUCUUAAAAUAUUUUCAUUUCCAUCAUGGUUAUAACAAAUUUGCUGCAUGCCCAAACCAACAGAGGAUUGAGCAUCA

This assay deals with MSI1 full-length (mouse, UniProt Q61474 1-362). Put plainly: nsRBNS (natural sequence RNA bind-n-seq); RBNS binding buffer (assumed for nsRBNS): 25 mM Tris pH 7.5, 150 mM KCl, 3 mM MgCl2, 0.01% Triton X-100, 500 ug/ml BSA, 20 U/ml SUPERase-In, 4 C; UNK is unkempt and MSI1 is Musashi-1; names of the RNAs are library labels; protein concentration not given here; high values mean tight binding.
Chain of MSI1 full-length (Q61474 whole entry): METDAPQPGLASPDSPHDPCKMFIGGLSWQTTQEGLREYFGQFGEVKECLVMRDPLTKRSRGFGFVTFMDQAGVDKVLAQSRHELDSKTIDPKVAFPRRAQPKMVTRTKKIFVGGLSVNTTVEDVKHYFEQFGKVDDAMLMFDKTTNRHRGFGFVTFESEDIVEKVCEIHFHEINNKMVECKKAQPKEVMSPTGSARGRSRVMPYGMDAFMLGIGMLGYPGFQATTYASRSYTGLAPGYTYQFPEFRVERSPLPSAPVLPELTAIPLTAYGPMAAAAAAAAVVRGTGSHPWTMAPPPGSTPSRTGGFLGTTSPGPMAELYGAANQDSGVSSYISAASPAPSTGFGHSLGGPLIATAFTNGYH
B1 gave a binding signal of 0.381 enrichment R.

The molecule B2 had a binding signal of 0.866 enrichment R.

In the case of B3, the binding signal was determined as 0.263 enrichment R.

On to B4, for which the binding signal is 0.263 enrichment R.

In turn, B5 showed a binding signal of 0.313 enrichment R.

Turning to B6, the binding signal is 0.319 enrichment R.

The molecule B7 had a binding signal of 1.93 enrichment R.

On to B8, for which the binding signal was determined as 0.497 enrichment R.

The molecule B9 yielded a binding signal of 1.04 enrichment R.

Take B10: the binding signal worked out at 21.2 enrichment R.

The molecule B11 showed a binding signal of 0.848 enrichment R.

As for B12, the binding signal was 1.03 enrichment R.

With B13, the binding signal turned out to be 10.5 enrichment R.

Regarding B14, the binding signal worked out at 7.36 enrichment R.

In turn, B15 showed a binding signal of 31.3 enrichment R.

Turning to B16, the binding signal turned out to be 56.8 enrichment R.

Take B17: the binding signal turned out to be 1.55 enrichment R.

Consider B18, for which the binding signal is 42.9 enrichment R.

B19 registered a binding signal of 0.394 enrichment R.

In turn, B20 came in with a binding signal of 3.9 enrichment R.
